SMILES strings stand for the structures. Values joined by “and” are separate entries in the source; they are usually repeats but may differ in a detail not shown here. Equal entries are not always repeated. For part of these data: Potency and affinity values are given separately.

Holding throughout (set-up): scale not given: direction of the effect not stated beside the values
Assay [1] has as its target Protein translocase subunit SecA (Escherichia coli (strain K12)) (UniProt P10408). The assay can be described thus: Assay to Identify E. coli SecA ATPase Inhibitors. In kind it is functional. Particulars: 30 µM.
Assay [2] has as its target T1, Ubiquitin-activating enzyme e1, putative (Leishmania donovani (strain BPK282A1)) (UniProt E9BSI1).
T1 sequence (whole entry): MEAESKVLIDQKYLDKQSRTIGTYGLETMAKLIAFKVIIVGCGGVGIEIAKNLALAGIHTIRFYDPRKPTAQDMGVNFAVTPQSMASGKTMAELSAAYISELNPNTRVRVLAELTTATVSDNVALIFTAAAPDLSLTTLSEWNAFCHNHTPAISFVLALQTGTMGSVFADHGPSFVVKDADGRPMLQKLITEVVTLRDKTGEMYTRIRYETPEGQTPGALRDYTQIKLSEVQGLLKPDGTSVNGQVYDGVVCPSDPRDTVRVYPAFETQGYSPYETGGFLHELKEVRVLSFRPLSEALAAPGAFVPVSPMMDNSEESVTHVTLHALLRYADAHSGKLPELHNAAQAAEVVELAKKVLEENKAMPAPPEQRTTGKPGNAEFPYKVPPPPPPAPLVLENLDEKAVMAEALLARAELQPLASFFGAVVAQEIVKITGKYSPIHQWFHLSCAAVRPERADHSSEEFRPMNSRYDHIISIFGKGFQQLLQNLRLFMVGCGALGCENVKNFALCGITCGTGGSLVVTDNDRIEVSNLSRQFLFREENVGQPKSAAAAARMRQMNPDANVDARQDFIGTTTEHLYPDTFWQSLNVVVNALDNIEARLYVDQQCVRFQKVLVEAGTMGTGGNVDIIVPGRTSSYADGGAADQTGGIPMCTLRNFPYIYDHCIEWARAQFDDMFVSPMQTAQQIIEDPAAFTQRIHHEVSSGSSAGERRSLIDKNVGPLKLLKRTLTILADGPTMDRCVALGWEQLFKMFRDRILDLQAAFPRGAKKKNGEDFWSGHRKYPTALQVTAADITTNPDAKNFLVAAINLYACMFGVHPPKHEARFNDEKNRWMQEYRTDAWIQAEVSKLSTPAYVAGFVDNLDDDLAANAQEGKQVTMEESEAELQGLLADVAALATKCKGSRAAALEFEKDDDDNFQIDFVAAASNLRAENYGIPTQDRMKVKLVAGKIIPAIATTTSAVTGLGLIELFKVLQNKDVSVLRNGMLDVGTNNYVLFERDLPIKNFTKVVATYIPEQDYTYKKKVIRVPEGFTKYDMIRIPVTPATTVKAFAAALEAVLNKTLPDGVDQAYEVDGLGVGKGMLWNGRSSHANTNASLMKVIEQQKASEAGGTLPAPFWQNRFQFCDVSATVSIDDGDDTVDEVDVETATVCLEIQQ
The assay can be described thus: Leishmania donovani Ubiquitin Activating Enzyme (LdE1). The class given is functional. To be noted: 30 µM.

Assay [3] deals with AMP-activated protein kinase, AMPK (Homo sapiens) (UniProt P54646+O43741+P54619+Q9UGJ0+Q9Y478+Q13131+Q9UGI9). The assay is described as follows: AMP-dependent Kinase enzyme assay. An in vitro enzyme assay that detects ADP turnover that is directly proportional to AMPK activity. This uses naive AMPK that is activated during the assay with MK-8722. In kind it is functional. Particulars: 30 µM.

Assay [4] addresses Sialic acid-binding Ig-like lectin 9 (Homo sapiens) (UniProt Q9Y336). The assay can be described thus: Hs-Siglec9 ALPHAscreen SOP 20170721. Particulars: 10 µM. For orientation: Alpha assays give light when donor and acceptor beads are brought close together.
Another assay relates to Trypanosoma cruzi. The assay is described as follows: Trypanosoma cruzi phosphomannomutase and mannose-1-phosphate guanylyltransferase assay. In kind it is functional. Particulars: 10 µM.
The target of assay [5] is T2, Arginase-2, mitochondrial (Homo sapiens) (UniProt P78540).
T2 sequence (whole entry): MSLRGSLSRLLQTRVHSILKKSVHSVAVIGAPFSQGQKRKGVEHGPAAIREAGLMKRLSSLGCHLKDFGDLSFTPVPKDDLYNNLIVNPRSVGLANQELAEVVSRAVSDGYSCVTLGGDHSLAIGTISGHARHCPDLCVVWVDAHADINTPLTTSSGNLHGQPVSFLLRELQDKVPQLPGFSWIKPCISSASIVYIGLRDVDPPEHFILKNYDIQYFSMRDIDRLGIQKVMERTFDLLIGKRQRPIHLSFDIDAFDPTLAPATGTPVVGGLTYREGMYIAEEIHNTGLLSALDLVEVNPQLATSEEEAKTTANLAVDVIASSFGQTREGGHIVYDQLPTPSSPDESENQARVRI
The assay is described as follows: in vitro enzyme assay to detect the production of urea directly proportional to the activity of Arginase II. Note: in the data most compounds retested in dose-response had high values. The class given is functional. To be noted: 33.3 µM.

The target of assay [6] is T3, Proteasome subunit beta (Trypanosoma cruzi) (UniProt O96673).
T3 sequence (whole entry): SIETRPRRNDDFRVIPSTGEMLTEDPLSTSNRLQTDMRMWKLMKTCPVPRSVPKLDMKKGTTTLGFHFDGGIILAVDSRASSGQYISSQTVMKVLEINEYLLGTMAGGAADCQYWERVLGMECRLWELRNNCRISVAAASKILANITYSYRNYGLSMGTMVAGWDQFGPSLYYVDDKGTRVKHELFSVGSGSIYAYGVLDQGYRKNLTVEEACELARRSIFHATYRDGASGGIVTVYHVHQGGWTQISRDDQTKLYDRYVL
The assay can be described thus: Trypanosoma cruzi proteasome chymotrypsin-like activity (TcProtChymo) assay. Note: in the data most compounds retested in dose-response had high values. The class given is functional. To be noted: 9.37 µM.

For a further assay, the species on record is Homo sapiens. The assay can be described thus: To identify inhibition of the IFN signalling (Jak-Stat) pathway via expression of an eGFP reporter gene under the control of an IFN-stimulated response element (ISRE) containing MxA promoter. The class given is functional. To be noted: 30 µM. A general note: Reporter assays use an easily measured gene product as a stand-in for the process of interest.

Assay [7] concerns the target T4, Tyrosyl-tRNA synthetase, putative (Trypanosoma cruzi (strain CL Brener)) (UniProt Q4DSP6).
T4 sequence (whole entry): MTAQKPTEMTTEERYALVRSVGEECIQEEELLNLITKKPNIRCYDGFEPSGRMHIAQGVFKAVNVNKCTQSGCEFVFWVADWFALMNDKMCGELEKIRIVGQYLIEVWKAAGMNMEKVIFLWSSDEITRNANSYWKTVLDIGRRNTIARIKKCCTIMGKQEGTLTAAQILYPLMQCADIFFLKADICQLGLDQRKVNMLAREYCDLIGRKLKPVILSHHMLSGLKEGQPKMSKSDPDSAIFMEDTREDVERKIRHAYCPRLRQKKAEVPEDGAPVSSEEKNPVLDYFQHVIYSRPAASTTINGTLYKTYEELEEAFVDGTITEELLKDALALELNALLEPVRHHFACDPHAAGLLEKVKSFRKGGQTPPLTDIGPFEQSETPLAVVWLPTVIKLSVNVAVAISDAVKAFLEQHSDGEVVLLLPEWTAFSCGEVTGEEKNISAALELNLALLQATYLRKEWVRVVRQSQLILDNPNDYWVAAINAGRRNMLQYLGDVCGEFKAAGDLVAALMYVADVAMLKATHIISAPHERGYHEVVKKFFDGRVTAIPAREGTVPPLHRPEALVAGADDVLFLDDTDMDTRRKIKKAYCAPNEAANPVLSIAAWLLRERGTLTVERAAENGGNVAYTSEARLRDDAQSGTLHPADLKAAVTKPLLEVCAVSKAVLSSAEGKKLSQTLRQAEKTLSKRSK
The assay is described as follows: Trypanosoma cruzi tyrosyl tRNA synthetase (TcYRS) _High Tyrosine SOP. Note: in the data most compounds retested in dose-response had high values. To be noted: 30 µM. In kind it is functional.

In assay [8] the target is T4, Tyrosyl-tRNA synthetase, putative (Trypanosoma cruzi (strain CL Brener)). The assay can be described thus: Trypanosoma cruzi tyrosyl tRNA synthetase (TcYRS) SOP. To be noted: 30 µM. In kind it is functional.
Assay [9] deals with Chromo domain-containing protein 1 (Saccharomyces cerevisiae (strain ATCC 204508 / S288c) (Baker's yeast)) (UniProt P32657). The assay is described as follows: ScCHD-1 Enzyme Inhibition Assay. Note: in the data most compounds retested in dose-response had high values. The class given is functional. Particulars: 30 µM.
Chromo domain-containing protein 1 (Saccharomyces cerevisiae (strain ATCC 204508 / S288c) (Baker's yeast)), sequence (P32657 whole entry, the tested form may be a part): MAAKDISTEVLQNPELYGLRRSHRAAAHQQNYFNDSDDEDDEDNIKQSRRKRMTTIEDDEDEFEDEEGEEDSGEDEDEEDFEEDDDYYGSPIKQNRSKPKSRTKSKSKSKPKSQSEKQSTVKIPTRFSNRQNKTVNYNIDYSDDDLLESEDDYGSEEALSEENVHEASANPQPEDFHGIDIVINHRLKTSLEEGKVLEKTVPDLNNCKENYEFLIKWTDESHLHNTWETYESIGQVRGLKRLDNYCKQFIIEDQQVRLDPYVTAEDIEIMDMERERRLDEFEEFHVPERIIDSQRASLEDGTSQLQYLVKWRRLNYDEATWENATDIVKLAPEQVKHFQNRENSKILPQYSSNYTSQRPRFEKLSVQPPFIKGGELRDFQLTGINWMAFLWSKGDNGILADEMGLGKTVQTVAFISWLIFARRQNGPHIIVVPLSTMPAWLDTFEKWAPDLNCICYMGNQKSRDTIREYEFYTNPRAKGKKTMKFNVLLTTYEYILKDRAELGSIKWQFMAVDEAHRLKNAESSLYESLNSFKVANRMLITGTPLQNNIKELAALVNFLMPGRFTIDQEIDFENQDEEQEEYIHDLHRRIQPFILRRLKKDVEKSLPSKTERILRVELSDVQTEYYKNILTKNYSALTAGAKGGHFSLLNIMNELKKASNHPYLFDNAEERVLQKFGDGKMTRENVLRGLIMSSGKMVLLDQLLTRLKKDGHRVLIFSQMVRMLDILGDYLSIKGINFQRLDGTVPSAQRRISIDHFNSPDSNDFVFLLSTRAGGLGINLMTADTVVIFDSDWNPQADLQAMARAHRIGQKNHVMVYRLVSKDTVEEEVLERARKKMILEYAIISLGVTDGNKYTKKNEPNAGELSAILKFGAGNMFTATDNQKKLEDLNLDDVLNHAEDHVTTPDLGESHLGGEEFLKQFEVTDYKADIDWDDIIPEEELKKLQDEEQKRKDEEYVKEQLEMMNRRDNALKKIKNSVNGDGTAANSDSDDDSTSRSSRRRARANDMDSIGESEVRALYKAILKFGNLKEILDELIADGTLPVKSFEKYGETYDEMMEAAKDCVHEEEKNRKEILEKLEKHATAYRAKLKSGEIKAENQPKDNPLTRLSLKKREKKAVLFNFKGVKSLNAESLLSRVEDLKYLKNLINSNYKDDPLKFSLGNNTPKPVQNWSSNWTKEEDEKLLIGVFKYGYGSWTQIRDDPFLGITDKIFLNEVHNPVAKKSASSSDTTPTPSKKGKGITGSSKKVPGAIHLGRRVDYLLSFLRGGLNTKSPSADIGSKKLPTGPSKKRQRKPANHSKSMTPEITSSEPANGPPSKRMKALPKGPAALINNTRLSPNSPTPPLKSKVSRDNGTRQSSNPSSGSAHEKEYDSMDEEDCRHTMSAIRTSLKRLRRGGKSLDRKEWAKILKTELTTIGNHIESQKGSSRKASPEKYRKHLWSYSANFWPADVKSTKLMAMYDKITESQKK
For a further assay, the system named is N/A. The assay is described as follows: Trypanosoma cruzi proteasome luciferase counter-screen. In kind it is functional. To be noted: 9.37 µM. On the technique in general: The purpose of a counterscreen is to sort out artefacts and off-target activity.

Protein translocase subunit SecA (Escherichia coli (strain K12)), sequence (P10408 whole entry): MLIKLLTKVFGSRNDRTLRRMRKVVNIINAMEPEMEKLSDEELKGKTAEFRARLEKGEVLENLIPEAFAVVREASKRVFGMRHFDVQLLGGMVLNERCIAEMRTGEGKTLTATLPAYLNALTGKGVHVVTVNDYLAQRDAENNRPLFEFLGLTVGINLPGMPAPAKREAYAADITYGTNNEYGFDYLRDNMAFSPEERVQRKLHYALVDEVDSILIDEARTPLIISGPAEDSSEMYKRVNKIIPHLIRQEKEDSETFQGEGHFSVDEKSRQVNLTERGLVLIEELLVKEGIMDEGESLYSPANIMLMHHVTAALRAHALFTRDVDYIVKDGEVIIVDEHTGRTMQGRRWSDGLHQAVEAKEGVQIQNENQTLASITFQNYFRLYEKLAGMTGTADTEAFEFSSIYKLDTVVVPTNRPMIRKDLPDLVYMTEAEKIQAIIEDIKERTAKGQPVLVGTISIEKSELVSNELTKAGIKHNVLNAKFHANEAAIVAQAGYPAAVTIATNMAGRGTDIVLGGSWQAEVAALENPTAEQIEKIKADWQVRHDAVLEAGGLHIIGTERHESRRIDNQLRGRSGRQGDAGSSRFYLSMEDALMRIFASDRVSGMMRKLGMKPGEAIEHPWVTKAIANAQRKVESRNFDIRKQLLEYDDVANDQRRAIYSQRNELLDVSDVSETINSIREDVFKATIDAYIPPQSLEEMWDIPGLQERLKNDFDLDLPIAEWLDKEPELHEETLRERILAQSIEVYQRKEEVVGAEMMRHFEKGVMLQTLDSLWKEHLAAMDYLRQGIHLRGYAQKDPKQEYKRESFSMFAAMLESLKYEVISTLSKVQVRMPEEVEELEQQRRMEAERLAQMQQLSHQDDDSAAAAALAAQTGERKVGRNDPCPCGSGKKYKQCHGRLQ
Sialic acid-binding Ig-like lectin 9 (Homo sapiens), sequence (Q9Y336 whole entry): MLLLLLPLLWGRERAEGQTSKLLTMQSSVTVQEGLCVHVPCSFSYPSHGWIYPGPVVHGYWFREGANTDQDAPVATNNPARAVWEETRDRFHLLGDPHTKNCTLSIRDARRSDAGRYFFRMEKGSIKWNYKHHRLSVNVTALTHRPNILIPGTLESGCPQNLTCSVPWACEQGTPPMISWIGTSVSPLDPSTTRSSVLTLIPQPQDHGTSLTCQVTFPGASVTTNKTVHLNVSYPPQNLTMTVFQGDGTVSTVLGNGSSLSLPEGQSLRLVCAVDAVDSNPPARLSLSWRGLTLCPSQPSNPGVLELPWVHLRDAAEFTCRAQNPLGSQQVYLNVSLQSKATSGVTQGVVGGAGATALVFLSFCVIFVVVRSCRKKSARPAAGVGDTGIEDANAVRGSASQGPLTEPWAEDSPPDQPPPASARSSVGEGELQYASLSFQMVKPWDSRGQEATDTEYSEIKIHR

As for `Cn1cc(N2CCC(NC(=O)c3c(F)cccc3F)C2=O)cn1` (stereo unspecified), the Percent Effect in assay [1] was -7.01%; in assay [2], -2.7%; in assay [3], 0.96%; in assay [4], -8.23%; in the assay on Trypanosoma cruzi it was -1.66%; in assay [5], -0.744%. The Percent Effect in assay [6] was 0.258%; in the assay listed under Homo sapiens it was -14.2%; in assay [7], 0%; in assay [8], 1.24%; in assay [9] it was 0.00639%.

In the case of `CC(C)C(=O)N1CCN(C(=O)c2cc(C(C)C)on2)[C@H]2CS(=O)(=O)C[C@H]21`, the Percent Effect in assay [1] was -2.71%; in assay [2], 18.1%; in assay [3] it was -7.12%; in assay [4] it was 11.2%; in the assay with Trypanosoma cruzi, 3.4%; in assay [5], 7.06%. The Percent Effect in [6] is 17.5%; in the assay filed under Homo sapiens, 13.2%; in assay [7], 0%; in assay [8], 7.69%; in assay [9], -5.25%.

As to `O=C(C1=CCCC1)N1C[C@@H]2COC[C@]2(COc2cccnc2)C1`, the Percent Effect in assay [1] was -2.49%; in assay [2], 2.7%; in [3], 7.33%; in assay [4] it was 5.37%; with Trypanosoma cruzi, -1.27%; in assay [5], 5.41%. Moreover, the Percent Effect in the assay with N/A is 7.45% and 8.06%; in the assay listed under Homo sapiens, 0.513%; in [7], 0%; in [8], -2.56%; in [9], 4.29%.

For the compound `CCc1ncnc2c1CCN(C(=O)N1CCCC1)CC2`, the Percent Effect is -5.11% in [1]; 0% in [2]; 4.79% in [3]; 8.2% in assay [4]; -2.7% with Trypanosoma cruzi; -10.9% in assay [5]. In addition, the Percent Effect is 12.3% in assay [6]; 1.54% in the assay listed under Homo sapiens; -3.12% in assay [7]; -5% in assay [8]; 2.94% in assay [9].

For `Cc1cc(CN2CCN(C(=O)NCc3nc(C)cs3)CC2)on1`, the Percent Effect in assay [1] was -3.26%; in assay [2], 23.7%; in assay [3] it was -8.55%; in assay [4], -8.19%; in the assay with Trypanosoma cruzi, -4.95%; in assay [5] it was 0%. Further, the Percent Effect in [6] is 12.9%; in the assay listed under Homo sapiens it was -12.4%; in assay [7], 5.42%; in assay [8], 13.6%; in assay [9] it was -3.29%.

As for `CC1CCCN(C(=O)c2csc(S(N)(=O)=O)c2)CC1` (stereo unspecified), the Percent Effect was -6.52% in assay [1]; 2.7% in assay [2]; 1.27% in assay [3]; -1.52% in [4]; -6.75% in the assay on Trypanosoma cruzi; 0.248% in assay [5]. Moreover, the Percent Effect in [6] is -0.944%; in the assay listed under Homo sapiens, -3.67%; in assay [7], 4.3%; in [8], 6.17%; in assay [9], -0.416%.
